Laboratory results as given in PubChem BioAssay (NCATS).
Inconclusive results are not listed. Values without a mark were called inactive. The call rests on the fitted dose curve; in most records, active means well fitted inhibition curve with a large enough effect; inconclusive means small, poorly fitted or top-dose-only effect; inactive means no such curve, though single readings can be large or run the other way.

These compounds were tested on Zika virus NS2B-NS3 protease (unlinked complex) (assay: Primary screen GU Rhodamine qHTS for Zika virus inhibitors: Unlinked NS2B-NS3 protease assay (AID 1347159; further: nearly all actives have a fitted effect of over 60% in size)). Details: Recombinant ZIKV NS2B-NS3 protease, Rhodamine110 substrate fluorescence; series mostly up to 107 µM; activity change, negative = inhibition: at the top concentration.
Procedure, shortened: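 Enzyme 25 nM in Tris-HCl pH 8.0 + 0.01% Tween 20; compounds up to 114 microM, 15 min RT dark; + Rhod110 substrate 1.5 microM; read t0 and 15 min; delta fluorescence → % inhibition → 4-parameter Hill fit.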
On the % scale 0 is the no-effect control and ±100 the full control effect.

Structure (SMILES)	activity change, negative = inhibition
C[C@H](O)C(O)(C(=O)OCc1ccccc1NC(=O)CCC(N)C(=O)O)[C@H](C)O (stereo partly specified)	11.2% [at 57.1 µM]
CC(O)C1NC(=O)C2CCCN2C1=O (stereo unspecified)	4.95% [at 171 µM]
OCC1=C[C@@H](O)[C@@H]2C=CO[C@@H](O[C@@H]3O[C@H](CO)[C@@H](O)[C@H](O)[C@H]3O)[C@H]12	-5.46%
C=C[C@@]1(C)CCC2=C([C@H]1OC(C)=O)[C@H](OC(C)=O)CC1[C@](C)(C(=O)OC)CC[C@H](OC(C)=O)[C@]21C (stereo partly specified)	-9.31% [at 57.1 µM]
C=C1CC[C@@]2(OC1)O[C@H]1CC3[C@@H]4CC=C5C[C@@H](O)C[C@@H](O[C@@H]6OC[C@H](O)[C@H](O)[C@H]6O[C@@H]6O[C@@H](C)[C@H](O)[C@@H](O)[C@H]6O)[C@]5(C)C4CC[C@]3(C)[C@H]1[C@@H]2C (stereo partly specified)	-3.68% [at 32.5 µM]
CCC12CCCN3CCc4c(n(c5ccccc45)C(O)C1)C32 (stereo unspecified)	-12.8%
COCCCc1sc(-c2ccccc2)nc1C(=O)Nc1ccccc1-c1nc2cc(CN3CCCC3)cnc2s1	-44.6% [at 57.1 µM]
COc1cc(/C=C/C(=O)O[C@H]2C[C@@H]3C(C(=O)O)=CO[C@@H](O[C@@H]4O[C@H](CO)[C@@H](O)[C@H](O)[C@H]4O)[C@@H]3[C@H]2C)ccc1O	-2.97% [at 57.1 µM]
COC(=O)C1=COC(O[C@@H]2O[C@H](CO)[C@@H](O)[C@H](O)[C@H]2O)[C@@H]2[C@@](C)(O)[C@@H](OC(=O)/C=C/c3ccccc3)C[C@]12O (stereo partly specified)	-21.2% [at 57.1 µM]
CCCN(CCN1CCN(c2ccccc2OC)CC1)C1CCc2ncsc2C1 (stereo unspecified)	140%
CC(=O)O[C@@H]1[C@H](O[C@@H]2O[C@H](CO)[C@@H](O)[C@H](O)[C@H]2O)[C@@H](O[C@@H]2O[C@@H](C)[C@H](O)[C@@H](O[C@@H]3O[C@H](CO)[C@@H](O)[C@H](O)[C@H]3O)[C@H]2O)[C@H](OC(=O)[C@]23CCC(C)(C)C[C@H]2C2=CCC4[C@@]5(C)C[C@H](O)[C@H](O[C@@H]6O[C@H](C(=O)O)[C@@H](O)[C@H](O)[C@H]6O)[C@@](C)(C(=O)O)C5CC[C@@]4(C)[C@]2(C)CC3)O[C@@H]1C (stereo partly specified)	16.2% [at 19.1 µM]
